Assay outcomes (PubChem BioAssay)
Only a selection was taken, and hits are over-represented in it overall.
Sm TGR block – blocks Schistosoma mansoni thioredoxin glutathione reductase. purified TGR, DTNB reduction, TNB absorbance 405 nm. Potency, µM (doses to about 114 µM), for the others: at the top dose activity change, negative = inhibition, actives largely listed as inhibitors. actives 3% (n = 360,000); note: potency is the fitted concentration of half-maximal effect; % is set by controls: 0 for no effect and ±100 for the full control effect; nearly all actives have a fitted effect of over 60% in size
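Kinetic colorimetric format: TGR-catalysed, NADPH-driven DTNB reduction monitored via TNB absorbance. Enzyme dispensed at 20 nM; compound exposure 15 min at room temperature before reaction start.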
Shiga inhibitor – inhibitors of Shiga toxin in Vero cells. Vero cells, Shiga toxin protein synthesis inhibition reporter. actives 9.2% (n = 290,000). inhibition, % at 38.7 µM; in the data active = inhibition mostly above about 28%, no sharp cut-off; inactive = mostly below about 43%; note: 0% is about no effect
TbPYK inhibitor – T. brucei pyruvate kinase inhibition. actives 0.12% (n = 410,000). Q57TT1. TbPYK enzyme, Kinase-Glo Plus ATP luminescence, 45 min. Potency, µM (series often up to 76.8 µM), for the others: top-dose activity, negative = inhibition, actives largely listed as inhibitors; note: potency is the fitted concentration of half-maximal effect; % is set by controls: 0 for no effect and ±100 for the full control effect; nearly all actives have a fitted effect of over 50% in size
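Quantitative HTS: titrated library compounds versus trypanosomal pyruvate kinase in TEA buffer (pH 7.2) containing KCl, MgCl2, BSA and Tween-20. Reactions were initiated with ADP, 130 uM final. Kinase-Glo Plus luminescence was read after 45 min at RT.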
FBPA Giardia inh – Giardia lamblia aldolase inhibition | purified Giardia FBPA | Potency, µM (doses to about 59.6 µM), inactives show at the highest dose activity, negative = inhibition, actives largely listed as inhibitors | actives 0.71% (n = 290,000) | A8B2U2; note: potency is the fitted concentration of half-maximal effect; % is set by controls: 0 for no effect and ±100 for the full control effect; nearly all actives have a fitted effect of over 55% in size
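Giardia FBPA (40 nM reagent) was preincubated 10 min at RT with compound (up to 57.5 uM final), then substrate plus GAPDH/TPI/NAD/arsenate coupling system with diaphorase/resazurin was added; resorufin fluorescence (525/598 nm) was read after 20 min.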
LmPK inhibitor – blocks Leishmania mexicana pyruvate kinase activity; AID 1721; purified LmPK, Kinase-Glo ATP luminescence, 1 h; actives 0.37% (n = 290,000); Potency, µM (series often up to 57.5 µM), for inactives: at the top dose activity change, negative = inhibition, most hits filed as inhibitors; Q27686; note: potency is the fitted concentration of half-maximal effect; % is set by controls: 0 for no effect and ±100 for the full control effect
Target sequence (Q27686 whole entry, looked up): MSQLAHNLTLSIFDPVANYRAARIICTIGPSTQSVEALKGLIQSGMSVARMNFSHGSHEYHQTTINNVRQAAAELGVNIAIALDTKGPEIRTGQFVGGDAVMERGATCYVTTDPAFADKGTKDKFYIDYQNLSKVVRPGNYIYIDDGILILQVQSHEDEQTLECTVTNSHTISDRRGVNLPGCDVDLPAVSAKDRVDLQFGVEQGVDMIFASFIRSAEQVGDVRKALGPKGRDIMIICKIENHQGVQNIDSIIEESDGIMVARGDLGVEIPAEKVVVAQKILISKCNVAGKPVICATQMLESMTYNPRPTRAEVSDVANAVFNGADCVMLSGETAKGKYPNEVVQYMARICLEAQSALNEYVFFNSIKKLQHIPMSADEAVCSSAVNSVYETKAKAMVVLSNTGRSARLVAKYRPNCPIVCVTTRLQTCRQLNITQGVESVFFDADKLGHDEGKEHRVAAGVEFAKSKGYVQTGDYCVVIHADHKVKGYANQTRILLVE
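qHTS format; LmPK 0.1 nM; substrates PEP 0.5 mM and ADP 0.1 mM. One-hour room-temperature incubation, then coupled luciferase luminescence; 0.5 nM enzyme wells mark activation.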
CHX counter – affects cycloheximide protein synthesis inhibition readout, counter-screen; cell reporter, cycloheximide protein synthesis inhibition counterscreen; actives 12% (n = 300,000); AID 2314; max response, %; in the data active = max response mostly above about 13%, no sharp cut-off; inactive = mostly below about 14%; note: read at 38.3 µM for the half of the compounds with a filed dose; 0% is about no effect
The depositor's hits bear a star; [ ] = dose if it differs, or a comment. Unless noted, calls come from the whole dose curve; as a rule, active = well fitted curve in the direction sought with a large enough effect; inconclusive = small, poorly fitted or top-dose-only effect, or another doubt; inactive = no such curve, though single readings can be large; an effect the other way counts as inactive or inconclusive.

How did Cc1cc(=O)[nH]c(N=N/C(=N/Nc2ccc(O)cc2)c2ccccc2)n1 do in these assays?
Sm TGR block: -25.7%; Shiga inhibitor: 100.2*; TbPYK inhibitor: -16.4%; FBPA Giardia inh: inconclusive; LmPK inhibitor: inconclusive; CHX counter: 48.7*

How did Cc1ccc(Nc2nc3nonc3[nH]c2=O)cc1Cl do in these assays?
Sm TGR block: 1.2%; Shiga inhibitor: 84.5; TbPYK inhibitor: -10.9%; FBPA Giardia inh: -5.9%; LmPK inhibitor: 6.4%[11.5 µM]; CHX counter: 5.6

What do the screens show for `CCNC(=S)Nc1ccc(Cc2ccncc2)cc1`?
Sm TGR block: -16.4%; Shiga inhibitor: 24.5; TbPYK inhibitor: -2.9%; FBPA Giardia inh: -1.1%; LmPK inhibitor: -2.4%; CHX counter: -0.5

Results for CC(=O)Oc1c(C)c(C)c2c(c1C)CC[C@@](C)(CCC[C@H](C)CCC[C@H](C)CCCC(C)C)O2 ?
Sm TGR block: -12.2%; Shiga inhibitor: -4.8; TbPYK inhibitor: -5.1%; FBPA Giardia inh: -20.0%; CHX counter: -7.5

What do the screens show for `COc1ccc(-c2[nH]c3ccccc3c2SCCNC(=O)c2ccc(S(=O)(=O)N(C)C)cc2)cc1`?
Sm TGR block: 0.0%; TbPYK inhibitor: -3.0%

Results for CC(O)CNCCCCOc1ccc(OCc2ccccc2)cc1 (centres undefined) ?
Sm TGR block: 0.9%; Shiga inhibitor: 74.8*; TbPYK inhibitor: 0.6%; FBPA Giardia inh: 1.9%; LmPK inhibitor: -4.0%; CHX counter: 23.9*

How did C=CCCC(=O)N1CCCC(C(=O)c2cccc(OC)c2)C1 (centres undefined) do in these assays?
Sm TGR block: 4.4%; Shiga inhibitor: 12.3; TbPYK inhibitor: 0.3%; FBPA Giardia inh: 9.4%; LmPK inhibitor: 1.5%; CHX counter: 21.4*

How did CCC(=O)c1ccc(OCC(=O)OCC(=O)NCC2CCCO2)cc1 (centres undefined) do in these assays?
Sm TGR block: -22.6%; Shiga inhibitor: 20.3; TbPYK inhibitor: -0.1%; LmPK inhibitor: -10.9%; CHX counter: 19.1*

What do the screens show for `COc1ccc2c(c1)O[C@@H](c1cccc(C(F)(F)F)c1)[C@H](OC(=O)NCc1ccc3c(c1)OCO3)C2=O`?
FBPA Giardia inh: 2.5%

Results for C=CCC1C=CC(Oc2ccc(OC)cc2)C(COC(=O)c2ccc(Br)cc2)O1 (centres undefined) ?
FBPA Giardia inh: 1.6%[12.9 µM]

How did c1ccc(C(Cc2nc(-c3ccccn3)no2)c2ccccc2)cc1 do in these assays?
Sm TGR block: 2.9%; Shiga inhibitor: 94.3*; TbPYK inhibitor: 5.8%; FBPA Giardia inh: 8.0%; LmPK inhibitor: 1.5%; CHX counter: 55.8*

What do the screens show for `C/C(=N\Nc1ccc(Cl)c(C(=O)O)c1)c1ccc2c(c1)OCO2`?
Sm TGR block: inconclusive; Shiga inhibitor: active; TbPYK inhibitor: -5.7%; FBPA Giardia inh: -21.1%; LmPK inhibitor: 0.1%; CHX counter: 88.4*

Results for Cc1cccc2sc(NC(=O)C3CC3)nc12 ?
Sm TGR block: 1.6%; Shiga inhibitor: 39.6*; TbPYK inhibitor: -3.8%; FBPA Giardia inh: 19.4%; LmPK inhibitor: -5.6%; CHX counter: 22.6*

How did CCOC(=O)C1CCN(c2c(C(=O)c3ccc(OC)cc3)cnc3ccccc23)CC1 do in these assays?
Sm TGR block: 11.1%; TbPYK inhibitor: -2.9%

How did Cc1cc(N=NC(=O)c2ccccc2)ccc1O do in these assays?
Sm TGR block: 11.2µM*; Shiga inhibitor: 19.8; TbPYK inhibitor: -16.9%; FBPA Giardia inh: inconclusive; LmPK inhibitor: -4.8%; CHX counter: 15.9

How did CCOc1ccc(/C=N/n2cnnc2)cc1 do in these assays?
Sm TGR block: 1.5%; Shiga inhibitor: 1.5; TbPYK inhibitor: -3.5%; FBPA Giardia inh: 2.9%; LmPK inhibitor: 2.5%; CHX counter: -1.8

What do the screens show for `CCN1C(=O)C2(C(C(=O)c3ccc(C)o3)=C(O)C(=O)N2CCCN(C)C)c2ccccc21` (centres undefined)?
Sm TGR block: 31.6µM*; Shiga inhibitor: -7.0; TbPYK inhibitor: -14.9%; FBPA Giardia inh: -7.9%; LmPK inhibitor: -4.0%; CHX counter: -2.9

Results for COc1ccc(/C(C)=N/N2CCCCC2)c(O)c1 ?
Sm TGR block: 5.2%; Shiga inhibitor: 28.7; TbPYK inhibitor: 1.6%; FBPA Giardia inh: 9.0%; LmPK inhibitor: 0.3%; CHX counter: 11.8*

Results for O=c1c2ccccc2[nH]c2ccc(O)cc12 ?
Sm TGR block: -28.7%; Shiga inhibitor: 15.6; TbPYK inhibitor: inconclusive; FBPA Giardia inh: -6.3%; LmPK inhibitor: 2.4%; CHX counter: 2.9

What do the screens show for `CC(CNC(=O)Cn1c(-c2cccs2)cc2cc(Cl)ccc21)c1ccccc1` (centres undefined)?
Sm TGR block: 0.6%; TbPYK inhibitor: -1.6%

How did COC(=O)c1ccccc1NC(=O)CSc1nc2ccccc2nc1Cc1ccccc1OC do in these assays?
Sm TGR block: 0.0%; TbPYK inhibitor: 5.3%

How did CCOc1ccc(S(=O)(=O)N2CCC(C(=O)NCc3ccco3)CC2)cc1C do in these assays?
Sm TGR block: -3.2%; Shiga inhibitor: -1.9; TbPYK inhibitor: -1.6%; FBPA Giardia inh: -0.1%; LmPK inhibitor: 0.3%; CHX counter: -3.8

What do the screens show for `CS(=O)(=O)Nc1ccccc1C(=O)Nc1ccc2c(c1)OCCO2`?
Sm TGR block: 1.9%; Shiga inhibitor: 46.3; TbPYK inhibitor: -10.9%; FBPA Giardia inh: -2.6%; LmPK inhibitor: -7.2%; CHX counter: 15.2*

How did CCOC(=O)c1ccc(NC(=O)N2CCc3ccccc3C2)cc1 do in these assays?
Sm TGR block: -12.7%; Shiga inhibitor: 18.6; TbPYK inhibitor: 7.6%; FBPA Giardia inh: -0.6%; LmPK inhibitor: 3.0%; CHX counter: 30.3*

How did CCOc1cc(/C=C2\C(=O)N(CCc3ccc(OC)c(OC)c3)C(C)=C2C(=O)OC)ccc1O do in these assays?
Sm TGR block: 20µM*; Shiga inhibitor: -2.7; TbPYK inhibitor: -13.3%; FBPA Giardia inh: inconclusive; LmPK inhibitor: 3.5%; CHX counter: 2.4

How did COc1cccc(/C=N/NC(=S)Nc2cccnc2)c1 do in these assays?
Sm TGR block: -3.3%; Shiga inhibitor: 48.8; TbPYK inhibitor: -3.3%; FBPA Giardia inh: -15.4%; LmPK inhibitor: -3.5%; CHX counter: 11.6

How did CCCOc1ccc(C(=O)C(CN2CCCC2)c2ccccc2)cc1 (centres undefined) do in these assays?
Sm TGR block: -12.5%; Shiga inhibitor: -5.0; TbPYK inhibitor: 1.9%; FBPA Giardia inh: 2.8%; LmPK inhibitor: -0.2%; CHX counter: 5.8

How did Cc1nn(-c2ccc(Cl)nn2)c(=O)c2ccccc12 do in these assays?
Sm TGR block: -0.2%; Shiga inhibitor: 49.3; TbPYK inhibitor: -1.2%; FBPA Giardia inh: 0.4%; LmPK inhibitor: -3.1%; CHX counter: 26.5*

How did Cc1cnc(CNc2ncncc2-c2cccnc2)cn1 do in these assays?
FBPA Giardia inh: -5.8%

Results for CCOC(=O)c1cnn(-c2cccc(Cl)c2)c1N ?
Sm TGR block: 17.4%; Shiga inhibitor: 60.8*; FBPA Giardia inh: 5.9%; LmPK inhibitor: 0.6%; CHX counter: 34.4*

Results for O=C(NNC(=O)C1CC1)c1cc(=O)[nH]c2ccccc12 ?
TbPYK inhibitor: 2.6%
